# From PubChem BioAssay (NCATS)
# Where “and” joins values, the source holds several entries; their conditions need not be identical. Identical values can stand only once. Inconclusive results are not listed. Entries that show only a call come without a potency. Calls of active or inactive are those of the source. Calls come from the whole dose curve; as a rule, active = well fitted cell-killing curve with a large enough effect; inconclusive = small, poorly fitted or top-dose-only effect; inactive = no such curve, though single readings can be large or run the other way.
# Assay: qHTS of pediatric cancer cell lines to identify multiple opportunities for drug repurposing: Primary screen for Rh41 cells (AID 1347108); note: nearly all actives have a fitted effect of over 70% in size
# Conditions: Rh41 rhabdomyosarcoma viability, CellTiter-Glo luminescence, 48 h; series mostly up to 46 µM
# Procedure, shortened: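 Phenotypic viability qHTS, 48 h compound exposure, CellTiter-Glo luminescence read-out; multi-concentration dosing so that potency and efficacy derive directly from the primary screen's curves.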
# Potency is the fitted concentration of half-maximal effect.
row,SMILES,Potency
1,Cc1cc2c(C(C)C)c(O)c(O)c(C=O)c2c(O)c1-c1c(C)cc2c(C(C)C)c(O)c(O)c(C=O)c2c1O,16.8 µM (active) and 18.7 µM (active)
2,NS(=O)(=O)c1cc2c(cc1Cl)NC=NS2(=O)=O,inactive
3,CC1(C)SCCN(S(=O)(=O)c2ccc(OCC#CCO)cc2)[C@@H]1C(=O)NO,inactive
4,CCCc1nc2c(C)cc(-c3nc4ccccc4n3C)cc2n1Cc1ccc(-c2ccccc2C(=O)O)cc1,inactive
5,CC(C)NCC(O)COc1ccc(COCCOC(C)C)cc1 (stereo not given),inactive
6,NCCc1ccc(O)c(O)c1,inactive
7,Oc1ccc(C2CNCCc3c2cc(O)c(O)c3Cl)cc1 (stereo not given),inactive
8,CCC(C)n1ncn(-c2ccc(N3CCN(c4ccc(OC[C@H]5CO[C@](Cn6cncn6)(c6ccc(Cl)cc6Cl)O5)cc4)CC3)cc2)c1=O (stereo not given in full),inactive
9,CCc1ccc(CCOc2ccc(CC3SC(=O)NC3=O)cc2)nc1 (stereo not given),inactive
10,O=c1n(CCCN2CCN(c3cccc(Cl)c3)CC2)nc2ccccn12,inactive
11,CNC(=O)c1ccc(N2C(=S)N(c3ccc(C#N)c(C(F)(F)F)c3)C(=O)C2(C)C)cc1F,inactive
12,Cc1cnc(NC(=O)C2=C(O)c3ccccc3S(=O)(=O)N2C)s1,inactive
13,Nc1ccc(S(=O)(=O)Nc2ccnn2-c2ccccc2)cc1,inactive
14,NC(=O)c1cnccn1,inactive
15,CCCCNc1cc(C(=O)O)cc(S(N)(=O)=O)c1Oc1ccccc1,inactive
16,Cc1ccccc1C(OCCN(C)C)c1ccccc1 (stereo not given),inactive
17,Cc1[nH]c(=O)c(C#N)cc1-c1ccc2nccn2c1,inactive
18,OC(CCN1CCCCC1)(c1ccccc1)C1CC2C=CC1C2 (stereo not given),inactive
19,CC(c1cc2ccccc2s1)N(O)C(N)=O (stereo not given),inactive
20,O=C1CCC(N2C(=O)c3ccccc3C2=O)C(=O)N1 (stereo not given),inactive
21,O=C(O)COCCN1CCN(C(c2ccccc2)c2ccc(Cl)cc2)CC1 (stereo not given),inactive
22,Cc1ccc(-n2nc(C(C)(C)C)cc2NC(=O)Nc2ccc(OCCN3CCOCC3)c3ccccc23)cc1,inactive
23,Clc1cccc(Cl)c1NC1=NCCN1,inactive
24,CC(C[N+](C)(C)C)OC(N)=O (stereo not given),inactive
25,O=C(O)CCc1ccc(NCc2cccc(Oc3ccccc3)c2)cc1,inactive
26,CC(C)(C)NCC(O)c1ccc(O)c(CO)c1 (stereo not given),inactive
27,c1ccc([C@H]2CN3CCSC3=N2)cc1,inactive
28,C[C@]12CCC(=O)C=C1CC[C@@H]1[C@@H]2[C@@H](O)C[C@@]2(C)[C@H]1CC[C@]2(O)C(=O)CO,inactive
29,CNC[C@H](O)c1cccc(O)c1,inactive
30,N[C@@H]1CONC1=O,inactive
